Pf growth 96h – Primary qHTS for delayed death inhibitors of the malarial parasite plastid, 96 hour incubation | P. falciparum luciferase reporter growth, 96 h | Potency, µM (titrated, usually from 28.7 µM), for inactives: at the top dose activity change, negative = inhibition, actives largely listed as inhibitors | hit rate 6.9% among 320,000; further: potency means the concentration at half of the fitted maximal effect; on the % scale 0 is the no-effect control and ±100 the full control effect
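96 h incubation, 37 C, 5% CO2, of luciferase-reporter P. falciparum-infected RBCs (2% hematocrit, 0.05% parasitemia final) with test compounds; endpoint luminescence.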
Pf growth 48h – Primary qHTS for delayed death inhibitors of the malarial parasite plastid, 48 hour incubation; hit rate 5.9% among 310,000; P. falciparum luciferase growth in erythrocytes, 48 h; Potency, µM (top dose mostly 28.7 µM), for inactives: top-dose activity change, negative = inhibition, hits mostly inhibitors; further: potency means the concentration at half of the fitted maximal effect; on the % scale 0 is the no-effect control and ±100 the full control effect
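A one-generation exposure of luciferase-tagged malaria parasites in RPMI 1640/Albumax erythrocyte culture, 37 C and 5% CO2. Inhibition is inferred from decreased luminescence after adding detection reagent.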
CHX counter – Cycloheximide Counterscreen for Small Molecule Inhibitors of Shiga Toxin. cell reporter, cycloheximide protein synthesis inhibition counterscreen. max response, %. hit rate 12% among 300,000; in the data active means max response mostly above about 13%, no sharp cut-off; inactive means mostly below about 14%; further: read at 38.3 µM for the half of the compounds with a filed dose; 0% is about no effect
Shiga toxin inh – A qHTS for Small Molecule Inhibitors of Shiga Toxin. hit rate 9.2% among 290,000. Vero cells, Shiga toxin protein synthesis inhibition reporter. AID 2315, 2010. inhibition, % at 38.7 µM; in the data active means inhibition mostly above about 28%, no sharp cut-off; inactive means mostly below about 43%; further: 0% is about no effect
HCV inhibitor – qHTS Assay for Inhibitors of Hepatitis C Virus (HCV); Huh7.5.1 HCVcc-Cre infection, luciferase reporter, 44 h; hit rate 3.4% among 340,000; Potency, µM (highest dose often 41.8 µM), for inactives: top-dose activity change, negative = inhibition, usual class: inhibitors; further: potency means the concentration at half of the fitted maximal effect; on the % scale 0 is the no-effect control and ±100 the full control effect
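Reporter virus HCVcc-Cre (~0.5 moi) infects cells exposed to compound; seeding density 1,000 cells/well with 4 h settling beforehand. Luminescence, 15 sec read, taken 44 h post-infection following a 15 min RT substrate incubation.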
HCMV inh – qHTS Assay for inhibitors of the human cytomegalovirus (HCMV); HFF cells, HCMV-luciferase reporter, 72 h; hits give low values; activity change, negative = inhibition, % at 57.5 µM; AID 1259415, 2018; hit rate 4.5% among 410,000; in the data active means activity change below about -60%; inconclusive means no clear call, values can overlap the other calls; inactive means above about -39%; further: on the % scale 0 is the no-effect control and ±100 the full control effect
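Two-dose cell screen: HFF monolayers treated with compounds and infected with luciferase-expressing HCMV at 1 PFU/cell, 72 h at 37C, then lysed for luciferase measurement.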
An asterisk follows results filed as active; ? = inconclusive; · = no result given; + = active, no number. The list is not random: actives were taken first. Their share in the collection is about 21%. Unless noted, the call rests on the fitted dose curve; in most records, active means well fitted inhibition curve with a large enough effect; inconclusive means small, poorly fitted or top-dose-only effect, or another doubt; inactive means no such curve, though single readings can be large or run the other way.

SMILES	Pf growth 96h	Pf growth 48h	CHX counter	Shiga toxin inh	HCV inhibitor	HCMV inh
COc1cc(CCC(=O)NNC(=O)c2cccc(Cl)c2)cc(OC)c1OC	-9%	-4%	-8	20	-30%	9
CCOC(=O)CNC(=O)c1ccc(Cl)s1	?	0%	4	24	1%	6
COc1cccc(C(C(=O)NC2CCCC2)N(CCC(C)C)C(=O)CCC(=O)Nc2cc(C)on2)c1 (configuration not stated)	22%	?	-3	47	-5%	-66*
CCOc1ccccc1OCC(=O)Nc1cc(S(=O)(=O)N2CCCCC2)ccc1OC	2%	?	·	·	?	-19
O=c1c2c([nH]c3ccccc13)CCCCC2	1.7µM*	1.7µM*	-5	-6	-20%	-19
O=C(c1ccc2c(c1)ncn2C1CCCCCC1)N1CCC2(CC1)OCCO2	?	?	1	-7	-10%	-17
COc1ccc(-c2cc(C(=O)c3c(N)n(C)c(=O)n(C)c3=O)c3ccccc3n2)cc1OC	38%	66%	25*	14	-19%	32
COC(=O)CCCNC(=O)c1ccccn1	7%	32%	-2	-12	23%	-10
c1ccc(-c2nccc(-c3ccc(-n4cnc5ccccc54)cc3)n2)cc1	·	-20%	-4	-23	-4%	-34
Cc1ccnc(NC(=O)CSc2ccccn2)c1	92%	55%	29*	42	13%	14
O=C(COc1cccc2ccccc12)Nc1nc2ccccc2[nH]1	·	3%	2	-2	13%	58
CC[C@H](C)[C@H](NC(=O)[C@H](CC(C)C)NC(=O)[C@H](CO)NC(=O)[C@H](CCC(=O)O)NC(=O)[C@H](CC(C)C)NC(=O)[C@H](Cc1ccc(O)cc1)NC(=O)[C@H](CCCCN)NC(=O)[C@H](CCCCN)NC(=O)[C@H](C)NC(=O)[C@H](CO)NC(=O)[C@H](CC(C)C)NC(=O)[C@H](CCC(N)=O)NC(=O)CNC(=O)[C@H](CC(C)C)NC(=O)[C@H](CC(C)C)NC(=O)[C@H](CCCNC(=N)N)NC(=O)[C@H](CO)NC(=O)[C@H](Cc1ccccc1)NC(=O)[C@H](CC(=O)O)NC(=O)[C@H](CO)NC(=O)[C@@H](NC(=O)[C@H](Cc1ccccc1)NC(=O)[C@@H](NC(=O)CNC(=O)[C@H](CC(=O)O)NC(=O)[C@H](C)NC(=O)[C@@H](N)Cc1cnc[nH]1)C(C)C)[C@@H](C)O)C(N)=O	·	·	-9	-7	·	·
O=C(NNC(=S)Nc1ccc(Cl)cc1Cl)c1cccnc1	?	69%	·	·	6%	-64*
CCOc1nc(-c2ccccc2)c2cc(Br)ccc2n1	0%	13%	-2	-3	9%	69
CCn1cc(C(=O)O)c(=O)c2cnc(N3CCN(C(=S)Nc4ccccc4Cl)CC3)nc21	0.83µM*	0.37µM*	2	17	8%	36
Cc1ccc(OCCCCn2c(CO)nc3ccccc32)cc1	?	-11%	9	18	-13%	-65*
COC(=O)Nc1ccc(Cc2ccncc2)cc1	1%	3%	-1	16	29%	-13
Cc1ccc(C(N)=Nc2ccccc2)cc1	70%	47%	16*	46	4%	75
CCOc1ccc(C(=O)N(CC(=O)Nc2cccc(C)c2C)CC2CCCO2)cc1OC (configuration not stated)	-20%	-13%	·	·	7%	+
Cc1cc(=O)c2cc(C(=O)Nc3ccc(F)cc3)ccc2[nH]1	·	·	·	·	·	5
O=S1(=O)C2CC3CCC2(CN1Cc1ccccc1)O3 (configuration not stated)	·	·	7	15	·	·
COc1ccc2c(c1)C(n1c(C)ccc1C)C(=O)N2Cc1ccc(C(F)(F)F)cc1 (configuration not stated)	·	·	·	·	·	14
Cn1cccc1/C=N/NC(=O)c1sc2cc(Cl)ccc2c1Cl	2.3µM*	7%	0	16	1%	-14
COc1ccc2oc(C)c(C(=O)NN)c2c1	·	14%	-3	-4	13%	26
Cc1ccc(O)c(-c2cc3ccccc3[nH]2)c1	64%	?	28*	33*	-17%	?
CCNC(=S)N/N=C/c1sc(N2CCCCC2)nc1-c1cccs1	0.17µM*	0.26µM*	30*	+	-4%	?

Screening data (PubChem BioAssay)
